# In the library only some 2.4% were active in any assay of this set; here they are far more common.
# TNF death inh: TNF-alpha cell death inhibition in Jurkat FADD-/- cells; hit rate 0.068% among 220,000; AID 463075; activation (protection from cell death), % at 10 µM; Jurkat FADD-/- TNF necroptosis rescue, ATP luminescence, 24 h; 0 = TNF only, 100 = no-TNF cells;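 active = activation, meaning protection from cell death, of at least 50% relative to plate controls; inactive = activation below 50%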;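 note: necroptosis triggered by 40 ng/mL TNF-alpha added together with compound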
# WT yeast gro inh: growth inhibition of WT yeast, mitochondrial fusion screen; mitochondrial fusion phenotypic screen, WT strain; inhibition, % at 10 µM; hit rate 2.1% among 190,000; AID 1362; in the data active = inhibition above about 58%; tested in S. cerevisiae
# Redox H2O2 prof: compounds producing H2O2 with reducing agent – biochemical, NIH compound library profiling, artefact control for MLSCN library redox annotation, primary screen; DTT-dependent redox cycling H2O2, phenol red/HRP absorbance; 100% = 100 µM peroxide control, 0% = buffer; activation, % at 10 µM; hit rate 0.03% among 200,000; AID 878;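 active = activation of at least 50% relative to the plate's high and low controls in the primary single-dose screen; inactive = activation below 50%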;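 note: compound incubated with DTT at 0.8 mM final as the reducing agent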
# L929 necroptosis: L929 zVAD cell death inhibition; L929 zVAD necroptosis rescue, ATP luminescence, 24 h; with zVAD 60 µM; viability rescue, % at 10 µM; hit rate 0.38% among 220,000;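 active = activation, scaled between plate controls, above about 75%, limit read from the data; inactive = activation under that limit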
# PERK inhibitor: blocks human PERK kinase; Q9NZJ5; CHO PERK-DD fusion, SEAP luminescence translation reporter; inhibition, % at 5.6 µM; hit rate 0.17% among 220,000;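 active = inhibition above the mean inhibition of all tested compounds plus 3 SD, set separately per screening campaign, cut at about 2.9% in these data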;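 note: PERK kinase domain activated by AP20187 dimerizer at 100 nM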
# PKD1 inh: PKD1 (human) kinase inhibition. Q15139. hit rate 0.056% among 200,000. inhibition, % (concentration not given with the values). PKD1 kinase fluorescence polarization assay; in the data active = inhibition above about 50%
# Target sequence (Q15139 whole entry, looked up): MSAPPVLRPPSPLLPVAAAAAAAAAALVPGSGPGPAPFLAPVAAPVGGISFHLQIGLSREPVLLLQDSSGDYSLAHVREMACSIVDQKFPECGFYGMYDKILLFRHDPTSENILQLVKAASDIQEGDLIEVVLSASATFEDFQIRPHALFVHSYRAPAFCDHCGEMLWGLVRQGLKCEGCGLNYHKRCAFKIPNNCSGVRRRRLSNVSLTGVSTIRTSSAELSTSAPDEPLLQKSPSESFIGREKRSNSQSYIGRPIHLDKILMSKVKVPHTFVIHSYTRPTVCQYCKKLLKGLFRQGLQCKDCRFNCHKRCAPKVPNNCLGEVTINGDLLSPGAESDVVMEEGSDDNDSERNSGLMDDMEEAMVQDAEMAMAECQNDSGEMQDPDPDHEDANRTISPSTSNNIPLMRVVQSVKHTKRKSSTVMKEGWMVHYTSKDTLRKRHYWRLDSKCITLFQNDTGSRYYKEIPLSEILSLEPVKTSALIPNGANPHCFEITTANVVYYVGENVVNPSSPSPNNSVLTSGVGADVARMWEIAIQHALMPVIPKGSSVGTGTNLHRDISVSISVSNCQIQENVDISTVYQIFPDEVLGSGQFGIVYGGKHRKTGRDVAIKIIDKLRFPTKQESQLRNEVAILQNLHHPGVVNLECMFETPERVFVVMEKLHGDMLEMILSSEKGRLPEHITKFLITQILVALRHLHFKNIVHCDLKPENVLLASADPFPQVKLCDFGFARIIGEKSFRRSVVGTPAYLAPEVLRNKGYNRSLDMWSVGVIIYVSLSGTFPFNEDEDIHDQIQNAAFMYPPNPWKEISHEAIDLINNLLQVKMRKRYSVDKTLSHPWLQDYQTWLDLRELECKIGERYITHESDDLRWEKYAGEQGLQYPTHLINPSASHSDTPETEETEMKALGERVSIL
# A number is an active result; i = inactive; nt = not tested or not shown.
SMILES,TNF death inh,WT yeast gro inh,Redox H2O2 prof,L929 necroptosis,PERK inhibitor,PKD1 inh
FC(F)Sc1ccc(NC(=S)NCC2CCCCC2)cc1,i,78,i,i,i,i
O=C(CN1CCSC1=NCc1ccccc1)c1ccccc1,i,i,i,i,i,i
CCOC(=O)COc1ccc(/C=C/[N+](=O)[O-])c(OCC(=O)OCC)c1,i,i,i,i,i,i
Cc1cc2c3c(c1)C1(SCC(=O)N1c1ccc(F)cc1)C(=O)N3C(C)(C)CC2C (stereo not drawn),i,62.8,i,i,i,i
COc1ccccc1-c1c(-c2ccc(OCC(=O)NN)cc2O)n[nH]c1C(F)(F)F,i,i,i,i,i,i
O=C(CSc1nc2ccccc2o1)Nc1nc2ccccc2s1,i,i,i,i,i,i
O=C(Nc1ccccc1)Oc1cccc(Br)c1,i,nt,nt,i,i,nt
CCc1nn2cc(C(=O)c3cc(Cl)ccc3O)cnc2c1-c1ccc(F)cc1,i,80.8,i,i,i,i
CC(C)Cc1cc(C(=O)NCc2cccs2)no1,i,i,i,i,3.4,i
COC(=O)c1c(NC(=O)c2c(-c3ccccc3Cl)noc2C)sc2c1CCC2,i,74.9,i,i,i,i
COc1ccc(NC(=S)NC2CCCCCC2)c(OC)c1,i,64,nt,i,i,i
COc1ccc(/C=C(/C(=O)c2cccs2)N2C=CC=CC2=C(C#N)C#N)cc1,i,i,i,i,i,i
O=[N+]([O-])/C=C/c1c(OCc2ccccc2)ccc2ccccc12,i,77,i,i,i,i
CO/N=C(\Cn1ncc(N2CCCC2)c(Br)c1=O)c1ccc(Cl)cc1,i,i,i,i,i,i
Cc1c(NC(=O)C(C)N(c2ccccc2)S(C)(=O)=O)c(=O)n(-c2ccccc2)n1C (stereo not drawn),i,i,i,i,i,i
FC(F)C(F)(F)C(F)(F)C(F)(F)c1cc(-c2ccccc2)n[nH]1,i,69.7,i,i,i,i
CSc1nsc(SCC(=O)Nc2ccc3c(c2)OCCO3)n1,i,i,i,i,3.1,i
CSc1ccc(/C=N/NC(=O)CNc2cccc3ccccc23)cc1,i,i,i,i,i,i
CCCCOC(=O)CCN1C(=O)/C(=C2\SC(=S)N(CCC(=O)OCCCC)C2=O)SC1=S,i,i,i,i,i,i
CC1(C)CC(c2nc(-c3ccc(Cl)cc3)cs2)CCS1 (stereo not drawn),i,66,i,i,i,i
S=C(NCc1ccc2[nH]c3c(c2c1)CCCC3)Nc1ccccc1,i,76,i,nt,i,i
O=C(O)c1ccc(/C=N/Nc2cccc(C(F)(F)F)c2)cc1,i,i,i,i,i,i
CCc1ccc(NC(=O)c2noc3c2CCCCC3)cc1,i,i,i,i,i,i
CC1C/C(=N/Nc2nc3ccccc3[nH]2)CC(C)(C)C1 (stereo not drawn),i,i,i,i,i,i
O=C1CSC(c2ccc(F)cc2)N1c1nnc(C23CC4CC(CC(C4)C2)C3)s1 (stereo not drawn),i,i,i,i,i,i
SMILES,TNF death inh,WT yeast gro inh,Redox H2O2 prof,L929 necroptosis,PERK inhibitor,PKD1 inh
CC12CCC(C(=O)Nc3nc4ccc(Br)cc4s3)(OC1=O)C2(C)C (stereo not drawn),i,65.8,i,i,i,i
c1ccc(Nc2scc(-c3ccccc3)[n+]2Cc2ccco2)cc1,i,67,i,i,i,i
CCCn1c2c(c(O)c(C(=O)Nc3nc(C)cs3)c1=O)CCCC2,i,i,i,i,i,i
CCOC(=O)c1cc2c(ccn2C)n1Cc1ccccc1C,i,i,i,i,i,i
Cc1cc(Nc2nc3ccccc3nc2Cl)n(-c2ccccc2C)n1,i,63,i,i,i,i
CCOC(=O)c1cccc(NC(=O)Cn2c(CC(=O)N3CCCC3)nc3ccccc32)c1,i,i,i,i,i,i
CC(C)CCNC(=S)Nc1ccc(Br)cc1,i,68.1,i,nt,i,i
Cc1cccc(NC(=O)c2cc3cc([N+](=O)[O-])ccc3s2)n1,i,i,i,i,i,i
CCc1nnc(NC(=O)c2ccc(S(=O)(=O)N(CC)Cc3ccccc3)cc2)o1,i,63,i,i,i,i
Cc1cc(Oc2ccc(=O)n(C)n2)nc(SCCOc2ccccc2)n1,i,nt,nt,i,i,nt
CC(CCc1ccco1)NC(=O)c1cccc2c1C(=O)N(C1CCCCC1)C2 (stereo not drawn),i,59.7,i,i,i,i
O=C(O)c1cc(-c2ccc(/C=C3/SC(=S)N(Cc4ccccc4)C3=O)o2)ccc1Cl,i,60,i,i,i,i
Cc1cc(C(=O)Nc2c(F)c(F)c(F)c(F)c2F)n(-c2ccccc2)n1,i,i,i,i,i,i
CSCCC(=O)Nc1nc(-c2ccccn2)cs1,i,i,i,i,i,i
COc1ccc(NC(=O)CSc2ccc3c(c2)OCCO3)cc1OC,i,86,i,i,i,i
CCOc1ccccc1OCCn1ncc2ccc(OC)c(OC)c2c1=O,i,i,i,i,i,i
COc1cc(Cl)cc(/C=C/c2ccc3ccccc3n2)c1OC(C)=O,i,60,i,i,i,i
CCOC(=O)c1c(C)[nH]c(C)c1C(=O)CSc1nnc(-c2ccncc2)n1C,i,65.1,i,i,i,i
Cc1ccc(C2=NN(CCC(=O)NCc3ccc4c(c3)OCO4)C(=O)CC2)cc1,i,i,i,i,i,i
O=C(CC1C(=O)NCCN1Cc1ccoc1)NCCCn1ncc2ccccc21 (stereo not drawn),i,i,i,i,i,i
O=C(NCC1(c2ccccc2)CCCC1)C1(c2ccccc2)CCCC1,i,83,i,i,i,i
O=[N+]([O-])C(/C=C(/Cl)[N+](=O)[O-])=C(N1CCCCC1)N1CCCCC1,i,nt,nt,i,i,nt
COC(=O)CCC(=O)COc1ccc(OC)cc1C#N,i,91,i,i,i,i
O=C(Nc1ccccc1)N(Cc1ccccc1)CC(O)C(F)(F)F (stereo not drawn),i,i,i,i,i,i
c1ccc2c(c1)CCN(c1nc(CN3CCOCC3)nc3sc4c(c13)CCCC4)C2,i,i,i,i,i,i
Cc1nc(-c2ccccc2)cs1,i,i,i,i,i,i
O=C(Nc1ccc(Cl)cc1)C1=Cc2cc(Cl)ccc2OC1,i,i,i,i,i,i
CCNC(=S)N1CCN(Cc2ccc3c(c2)OCO3)CC1,i,i,i,i,i,i
O=C(CCc1ccccc1)NCC(=O)N/N=C/c1ccc(O)cc1O,i,nt,nt,i,3.4,nt
CC(=O)c1c(N)c(C#N)c(C)n1-c1ccc(Br)cc1,i,i,i,i,i,i
